Laboratory results from PubChem BioAssay (NCI).
This is part of a sample that, as a whole, favours compounds with a hit. Of some 83,000 tested, about 20% had one in any assay.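 Cells were grown in 96-well plates and exposed to the test compound at a single concentration for 48 hours; results are reported as percent growth, with values below 10 considered active.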 The source made the active and inactive calls.

How the values were obtained:
Experiment in all cases: NCI-60 one-dose screen, 48 h (100 = growth as untreated, 0 = no growth, -100 = all killed)
Conditions in all cases: 10 µM unless noted
SR leukemia = test system: SR leukemia
RPMI-8226 leukemia = test system: RPMI-8226 leukemia
OVCAR-8 ovarian = test system: OVCAR-8 ovarian
OVCAR-5 ovarian = test system: OVCAR-5 ovarian
OVCAR-4 ovarian = test system: OVCAR-4 ovarian
SK-OV-3 ovarian = test system: SK-OV-3 ovarian
IGROV1 ovarian = test system: IGROV1 ovarian
OVCAR-3 ovarian = test system: OVCAR-3 ovarian
HS 578T breast = test system: HS 578T breast
NCI/ADR-RES ovarian = test system: NCI/ADR-RES ovarian

Measured: growth

CCCCCCCCCCCCCCCCCCOc1ccccc1CC(=O)OCC[N+]1(C)CCCC1
inactive: SR leukemia 17.8% | RPMI-8226 leukemia 21.6% | OVCAR-8 ovarian 11.9% | OVCAR-5 ovarian 37.3% | OVCAR-4 ovarian 27.9% | SK-OV-3 ovarian 94.1% | OVCAR-3 ovarian 22.3% | HS 578T breast 30.3% | NCI/ADR-RES ovarian 82.3%
active: IGROV1 ovarian -58%

COc1ccc(-c2nn(-c3ccccc3)cc2/C=C2/SC(=S)N(C)C2=O)cc1
inactive: SR leukemia 29.3% | RPMI-8226 leukemia 89.8% | OVCAR-8 ovarian 49.8% | OVCAR-5 ovarian 76.3% | SK-OV-3 ovarian 90.8% | IGROV1 ovarian 33.3% | OVCAR-3 ovarian 53% | HS 578T breast 39.3% | NCI/ADR-RES ovarian 74.5%
active: OVCAR-4 ovarian -24%

Cc1ccc(CNc2ccc(Cl)cc2NCc2ccc(C)c(O)c2)cc1O
active: SR leukemia -33%
inactive: RPMI-8226 leukemia 16% | OVCAR-8 ovarian 23.6% | OVCAR-5 ovarian 73.6% | OVCAR-4 ovarian 27.8% | SK-OV-3 ovarian 54.7% | IGROV1 ovarian 24.2% | OVCAR-3 ovarian 10.9% | HS 578T breast 42.7% | NCI/ADR-RES ovarian 15.4%

c1ccc(CNc2c3ccccc3nc3ccccc23)cc1
active: RPMI-8226 leukemia 7.65%
inactive: SR leukemia 11.7% | OVCAR-8 ovarian 26.1% | OVCAR-5 ovarian 45.7% | OVCAR-4 ovarian 43.2% | SK-OV-3 ovarian 46.7% | IGROV1 ovarian 29.8% | OVCAR-3 ovarian 51.7% | HS 578T breast 56.1% | NCI/ADR-RES ovarian 37.6%

COc1ccc2[nH]cc(-c3nc(-c4c[nH]c5ccncc45)cs3)c2c1
active: SR leukemia 0.735% | RPMI-8226 leukemia -20% | OVCAR-3 ovarian -13.2%
inactive: OVCAR-8 ovarian 38.6% | OVCAR-5 ovarian 45.3% | OVCAR-4 ovarian 47.3% | SK-OV-3 ovarian 86.3% | IGROV1 ovarian 64.7% | HS 578T breast 93.2% | NCI/ADR-RES ovarian 59.9%

COc1cc(-c2nc(SCCC(C)C)nc(Nc3ccccc3Cl)c2C#N)cc(OC)c1OC
inactive: SR leukemia 102% | RPMI-8226 leukemia 101% | OVCAR-8 ovarian 101% | OVCAR-5 ovarian 89.7% | OVCAR-4 ovarian 90.2% | SK-OV-3 ovarian 120% | IGROV1 ovarian 91.6% | OVCAR-3 ovarian 105% | HS 578T breast 95.6% | NCI/ADR-RES ovarian 101%

O=C1CNC(c2ccccc2)C(c2ccccc2)N1 (stereo not given)
inactive: SR leukemia 106% | RPMI-8226 leukemia 75.2% | OVCAR-8 ovarian 98% | OVCAR-5 ovarian 86.5% | OVCAR-4 ovarian 89% | SK-OV-3 ovarian 107% | IGROV1 ovarian 93% | OVCAR-3 ovarian 107% | HS 578T breast 86.1% | NCI/ADR-RES ovarian 81%

C#COc1cccc(Nc2ncnc3ncc(NC(=O)CCl)cc23)c1
inactive: SR leukemia 16.2% [6.25 µM] | RPMI-8226 leukemia 52.9% [6.25 µM] | OVCAR-8 ovarian 10.3% [6.25 µM] | OVCAR-5 ovarian 31.5% [6.25 µM] | OVCAR-4 ovarian 32.6% [6.25 µM] | SK-OV-3 ovarian 53.1% [6.25 µM] | HS 578T breast 43.4% [6.25 µM] | NCI/ADR-RES ovarian 12% [6.25 µM]
active: IGROV1 ovarian -42.4% [6.25 µM] | OVCAR-3 ovarian -56.4% [6.25 µM]

Nc1ncnc2c1N=C(c1ccc3c(c1)OCO3)CC(c1cccc(Nc3ccnc4cc(Cl)ccc34)c1)N2 (stereo not given)
inactive: OVCAR-8 ovarian 51.1% | OVCAR-5 ovarian 97% | OVCAR-4 ovarian 60.7% | SK-OV-3 ovarian 79.2% | IGROV1 ovarian 59.4% | OVCAR-3 ovarian 67.7% | HS 578T breast 87.1% | NCI/ADR-RES ovarian 56.8%
active: SR leukemia 3.03% | RPMI-8226 leukemia -24%

COc1cccc(CNc2ncnc3c2ncn3C2OC(CO)C(O)C2O)c1O (stereo not given)
active: SR leukemia -9.69% | RPMI-8226 leukemia -28.5% | OVCAR-8 ovarian 6.83% | OVCAR-5 ovarian 9.68% | SK-OV-3 ovarian -61.5% | IGROV1 ovarian -23.4% | OVCAR-3 ovarian -0.409% | HS 578T breast -27% | NCI/ADR-RES ovarian 2.34%
inactive: OVCAR-4 ovarian 11.3%

N#Cc1cccc(NC(=O)c2oc3ccccc3c2-c2cnn(-c3ccccc3)c2)c1
inactive: OVCAR-8 ovarian 76.4% [50 µM] | OVCAR-5 ovarian 83.8% [50 µM] | OVCAR-4 ovarian 89.1% [50 µM] | SK-OV-3 ovarian 78% [50 µM] | IGROV1 ovarian 92.6% [50 µM] | OVCAR-3 ovarian 104% [50 µM] | HS 578T breast 89.3% [50 µM] | NCI/ADR-RES ovarian 77.2% [50 µM]
active: SR leukemia 3.02% [50 µM] | RPMI-8226 leukemia -16.2% [50 µM]

Cc1nnc(NC(=O)c2nc(S(=O)(=O)Cc3ccc(F)cc3)ncc2Cl)s1
active: SR leukemia 1.43%
inactive: RPMI-8226 leukemia 37% | OVCAR-8 ovarian 56.4% | OVCAR-5 ovarian 85.6% | OVCAR-4 ovarian 101% | SK-OV-3 ovarian 101% | IGROV1 ovarian 91.1% | OVCAR-3 ovarian 21.8% | HS 578T breast 93.1% | NCI/ADR-RES ovarian 93%

CC1=C(C(=O)OC(C)C)C(c2ccc3c(c2)OCO3)NC(=S)N1 (stereo not given)
inactive: SR leukemia 103% | RPMI-8226 leukemia 87.7% | OVCAR-8 ovarian 102% | OVCAR-5 ovarian 105% | OVCAR-4 ovarian 98.4% | SK-OV-3 ovarian 105% | IGROV1 ovarian 99.9% | OVCAR-3 ovarian 121% | HS 578T breast 97.3% | NCI/ADR-RES ovarian 101%

Nc1ncnc2c1N=C(c1ccc3c(c1)OCO3)CC(c1ccc([N+](=O)[O-])cc1)N2 (stereo not given)
active: IGROV1 ovarian 3.46%
inactive: SR leukemia 45.6% | RPMI-8226 leukemia 46.2% | OVCAR-8 ovarian 87.3% | OVCAR-5 ovarian 75.8% | OVCAR-4 ovarian 99% | SK-OV-3 ovarian 86% | OVCAR-3 ovarian 103% | HS 578T breast 74% | NCI/ADR-RES ovarian 82%

CO[C@]12C=C/C(=C(/C(=O)OCc3cccnc3)C(=O)CCCCCCCC[C@@]3(OC)C=C/C(=C(/C(=O)OCc4cccnc4)C(=O)CCCCCCCC1)O3)O2
active: SR leukemia -9.1% | RPMI-8226 leukemia -9.22% | OVCAR-5 ovarian -5.24% | IGROV1 ovarian 2.68% | OVCAR-3 ovarian -19.3%
inactive: OVCAR-8 ovarian 19.9% | OVCAR-4 ovarian 11% | SK-OV-3 ovarian 57.4% | HS 578T breast 37% | NCI/ADR-RES ovarian 36.3%

Clc1ccc(Sc2cnc(-c3ccccc3)o2)cc1
inactive: SR leukemia 90% | RPMI-8226 leukemia 89.7% | OVCAR-8 ovarian 99.2% | OVCAR-5 ovarian 98.8% | OVCAR-4 ovarian 95.8% | SK-OV-3 ovarian 101% | IGROV1 ovarian 97% | OVCAR-3 ovarian 97.5% | HS 578T breast 99.1% | NCI/ADR-RES ovarian 108%

N#CC1CCc2c(c(-c3cn[nH]c3C(F)(F)F)nc3c(F)cc4[nH]ncc4c23)C1 (stereo not given)
active: SK-OV-3 ovarian -1.91% | IGROV1 ovarian -4.43% | HS 578T breast -8.7%
inactive: SR leukemia 14.5% | RPMI-8226 leukemia 34.6% | OVCAR-8 ovarian 43% | OVCAR-5 ovarian 63.2% | OVCAR-4 ovarian 59.7% | OVCAR-3 ovarian 16.6% | NCI/ADR-RES ovarian 92.4%

COc1cccc([C@H]2c3[nH]c4ccccc4c3C[C@H]3C(=O)N(CCCCCCC(=O)NO)CC(=O)N23)c1
active: SR leukemia 4.26%
inactive: RPMI-8226 leukemia 14.6% | OVCAR-8 ovarian 65.6% | OVCAR-5 ovarian 62.1% | OVCAR-4 ovarian 62% | SK-OV-3 ovarian 77.1% | IGROV1 ovarian 64.4% | OVCAR-3 ovarian 64.7% | HS 578T breast 59.6% | NCI/ADR-RES ovarian 91.1%

O=C(O)/C(=C\c1ccc(Cl)cc1)c1ccc(Cl)cc1
inactive: SR leukemia 96.8% | RPMI-8226 leukemia 100% | OVCAR-8 ovarian 96.3% | OVCAR-5 ovarian 74.1% | OVCAR-4 ovarian 90.5% | SK-OV-3 ovarian 111% | IGROV1 ovarian 71.2% | OVCAR-3 ovarian 101% | HS 578T breast 78% | NCI/ADR-RES ovarian 90.1%

Cc1cccc(Cl)c1NC(=O)c1ccc2nc(NC(=O)NCCN(C)C)sc2c1
inactive: SR leukemia 66% | RPMI-8226 leukemia 94% | OVCAR-8 ovarian 85.7% | OVCAR-5 ovarian 85.4% | OVCAR-4 ovarian 95.3% | SK-OV-3 ovarian 64.2% | IGROV1 ovarian 109% | OVCAR-3 ovarian 114% | HS 578T breast 81.8% | NCI/ADR-RES ovarian 118%

COc1ccc(-c2nnc3n(C)c(=O)c4ccccc4n23)cc1N
inactive: SR leukemia 21.7% | RPMI-8226 leukemia 20% | OVCAR-8 ovarian 33.6% | OVCAR-5 ovarian 45.2% | OVCAR-4 ovarian 59.3% | SK-OV-3 ovarian 22% | IGROV1 ovarian 51.9% | HS 578T breast 32% | NCI/ADR-RES ovarian 22.8%
active: OVCAR-3 ovarian 6.12%

COc1cc(OC)c2sc(-c3ccc(-n4cncc4-c4ccc(OC)c(OC)c4)cc3)nc2c1
inactive: SR leukemia 50.7% | RPMI-8226 leukemia 33.3% | OVCAR-8 ovarian 71% | OVCAR-5 ovarian 79.5% | OVCAR-4 ovarian 52.9% | SK-OV-3 ovarian 84.8% | IGROV1 ovarian 67.2% | OVCAR-3 ovarian 43.7% | HS 578T breast 75.5% | NCI/ADR-RES ovarian 56.4%

N#C/C(=C\c1ccc2ccccc2c1)c1cc2ccccc2[nH]1
inactive: SR leukemia 23.5% | RPMI-8226 leukemia 32.4% | OVCAR-8 ovarian 46.5% | OVCAR-5 ovarian 61.2% | OVCAR-4 ovarian 88.3% | SK-OV-3 ovarian 64% | IGROV1 ovarian 48.1% | HS 578T breast 25.8% | NCI/ADR-RES ovarian 12.4%
active: OVCAR-3 ovarian 7.91%

COc1cccc(NC(=O)Cn2cc(CN3CCN(c4ccnc5cc(Cl)ccc45)CC3)nn2)c1
inactive: SR leukemia 97.2% | RPMI-8226 leukemia 48% | OVCAR-8 ovarian 83.2% | OVCAR-5 ovarian 93.5% | OVCAR-4 ovarian 85.9% | SK-OV-3 ovarian 74% | IGROV1 ovarian 84.9% | OVCAR-3 ovarian 101% | HS 578T breast 80.8% | NCI/ADR-RES ovarian 94.7%
